Assay results from PubChem BioAssay AID1347423 (Functional Genomics Laboratory (NCATS/FGL), 2020).
Among all 52,000 sequences or so, about 210 (0.4%) were called active.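 The calls were made as follows: active = gene whose silencing raises cell survival under the drug, median off-target-corrected z-score across its silencing RNAs 2 or more; inactive = the rest.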 Shown is part of a subset that was picked to be rich in actives.

test: Resistance to Poly (ADP-Ribose) Polymerase inhibitor: Gene Identification via Genome-wide siRNA Screen; details: mouse BRCA2 R2336H ES cells, olaparib, CellTiter-Glo viability; stronger effect = higher value
Procedure, shortened: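 Genome-wide siRNA screen (3 siRNAs/gene, 20 nM) in mouse ES cells carrying hypomorphic BRCA2 R2336H; olaparib 500 nM added 48 h post-transfection, CellTiter-Glo viability 72 h later. Normalized to plate-median negative control; MAD z-scores, gene median, seed-adjusted.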

| Sequence | z-score |
| --- | --- |
| UCUCCUUCCUAACUUCAACTT against E030010A14 | 0.4 (inactive) |
| GCCACCUCUUAUGAGGCUUTT against D630045E04Rik | -1.04 (inactive) |
| CCUGAAAAAAUUUAUCGCCTT against Rnf3 | -0.169 (inactive) |
| CCACCAUCAAAUAUAACUATT against 9930021J03Rik | 0.126 (inactive) |
| GGAGACUCAGGAAAAAAUUTT against Olfr1424 | 0.238 (inactive) |
| GGAACAGAAAGCUAUGGAUTT against Surf6 | -0.706 (inactive) |
| GCGUGCAGCCCUCAAUGAATT against Ppp2r5b | 1.44 (active) |
| GGUUGAACCCACUCUGCAATT against Olfr1113 | -2.16 (inactive) |
| CGAUGUUUUCAUGAACGACTT against 0610012D17Rik | 0.421 (inactive) |
| GGUCGACUUAAGAUAAUAATT against Itgb6 | 1.94 (active) |
| UUGUCCUGGUCUCCUAUGCTT against Olfr141 | -1.98 (inactive) |
| GGGUUUUGUGUAAAAGGUUTT against Olfr584 | 1.72 (active) |
| GGGAUUUAACAACAUGUAATT against Slc20a1 | 2.29 (active) |
| CGUGUGAGGUUUGUGAAAGTT against Gzmf | -2.41 (inactive) |
| GGCAAUUGUUUUUAGAGAGTT against 2610510J17Rik | 0.946 (inactive) |
| GGAAACCAGACUUUCCCUATT against V1ra5 | -0.806 (inactive) |
| GGAGAAACUGAUGACAGUGTT against Plcb3 | 1.47 (active) |
| GGAGACAAAUAUGAUGUAUTT against Hook1 | -1.94 (inactive) |
| GGAUCCAAGUUCCUGGCUCTT against A330096I21Rik | -0.601 (inactive) |
| GGCAAAUGGUCUUUAUGCATT against Zfp606 | -0.699 (inactive) |
| GCUGAUUUCCAAAGAUAAUTT against Glycam1 | 0.301 (inactive) |
| GGUUACCUGAGGUCAGUAGTT against Ifi1 | -2.31 (inactive) |
| CCUCGUUCAUACGACAGAATT against BC062951 | -0.447 (inactive) |
| GGUUUUGGCUCGAAGGAAATT against Tead2 | -1 (inactive) |
| GGAGAUGGAGAAGUAGAUUTT against Abcf2 | 0.0903 (inactive) |
| GCAAGAAGUAAUCAACUUUTT against Rqcd1 | 2 (active) |
| GCUUCUAAGCCGAAGGCCATT against Hist1h1d | 0.442 (inactive) |

| Sequence | z-score |
| --- | --- |
| CCUUAAUAAACUAUGCUGCTT against 2810439M11Rik | -1.83 (inactive) |
| CCCUUCCAACAAUUAUACUTT against Tmem27 | 1.04 (inactive) |
| CCGGUUGCUAGGCUAAACATT against Wdr68 | -3.25 (inactive) |
| GGAUGUGGACUCAAAGAAATT against 1110001E17Rik | 1.9 (active) |
| GGCAAAAGUGGUUAUUGAATT against Itga6 | 3.02 (active) |
| GCCAGAAUGGACUUGAGAATT against V1re6 | -0.0714 (inactive) |
| GGCCUCCCUACUUGAAGACTT against Crip3 | 1.71 (active) |
| GGAUGUUCAUCUAUUUCUUTT against Mja1l | -0.191 (inactive) |
| GGAGGAAAAAAAGUGAAGATT against Zfp339 | 0.689 (inactive) |
| CCUCUAGUAAAGAAAUAGATT against 2610019N13Rik | -2.5 (inactive) |
| GGCUAUGCAGCAUAUUAUATT against Ndufa1 | -0.819 (inactive) |
| GCAUUCAUGAAAGUGUUAGTT against Olfr164 | 1.23 (inactive) |
| GUCUGUAUUCCUAGAUUCCTT against Olfr794 | 0.287 (inactive) |
| GGAGUUUGAGACACUCUGCTT against Apg4d | 0.266 (inactive) |
| GCCUCCACAUAGCUUCAACTT against 1110030H02Rik | 1.14 (inactive) |
| CCUUGUACCCAGUAAAGUCTT against 2310007B03Rik | -2.34 (inactive) |
| GGUGCAGUUUAAGAGAGAATT against C630016B22Rik | 0.153 (inactive) |
| GCCUUUGUAGGUUCAAGUGTT against 2310001H12Rik | 1.78 (inactive) |
| GGAGCUCAACAAGUUGCUUTT against Hist1h2aa | -0.0931 (inactive) |
| UCUGGAGUCUUAUCAAGGATT against 2210020M01Rik | -0.752 (inactive) |
| GGGUGAAAAGCAUUUCUGUTT against MGI:1923902 | 1.38 (inactive) |
| CCAUGUCCAAUGAGGACUUTT against Htr1b | 1.74 (active) |
| GCUUCACAAGCAGUGUACUTT against Slc37a1 | 1.96 (active) |
| GGAGUGUGAUCAAGUUCAUTT against Eya4 | 0.648 (inactive) |
| GGGACCCUUCUACAAAAACTT against Pias3 | 2.3 (active) |
| GGGAUGUAUUAGUGAAAGGTT against Dm15 | -0.213 (inactive) |
| GGUUGACACAGAUGAAGAGTT against Rdh9 | -0.356 (inactive) |

| Sequence | z-score |
| --- | --- |
| GGCUGUCUUGAUUUUGAUUTT against C3ar1 | -0.0188 (inactive) |
| GGAAAUACGGCUUCAUCUATT against Cyp26a1 | 0.936 (inactive) |
| GGAAAUCUUACAGACUGAGTT against Grid2 | 2.5 (active) |
| GGUCCCAUUCAGUGUGUGUTT against Cdk10 | -0.19 (inactive) |
| GGAUCUAUAAGGACUACAUTT against Bmp7 | -0.68 (inactive) |
| GGUCUAUACCAUCCUAUUGTT against Faim2 | -1.24 (inactive) |
| GGAAUUUUCUAUAGUCCGGTT against Flrt2 | 0.268 (inactive) |
| GGGCACCUAUUCAGAUACCTT against Mtap2 | 0.64 (inactive) |
| GCCUGUUCCGCCAUUCAUGTT against Fliih | -1.13 (inactive) |
| GCUACUGAGUUAUAGAAAGTT against Olfr1316 | 0.323 (inactive) |
| CCAAACUUACAAAUAUGCGTT against Sgpp1 | 3.3 (active) |
| GGUGAAAUAGCUAAAUCAUTT against Usp15 | -0.572 (active) |
| GGGCAUAGAGUCUCAAACUTT against Ptger1 | 0.492 (inactive) |
| GCAUUCAAGCAACCACGAATT against Ptdss1 | -0.153 (inactive) |
| GGAUGUGGCUGCUUUGAAGTT against Wbscr27 | 0.123 (inactive) |
| GGCACCUAACGACUUCAACTT against Pygm | 0.366 (inactive) |
| GGUGUCUGAAUUUGUGGCUTT against Abtb1 | 1.65 (inactive) |
| GUUGGUAAAGGUCCUUGCCTT against D17Wsu155e | -1.02 (inactive) |
| CGGACUCCUGACAUUAUAATT against Cd33 | 0.735 (inactive) |
| AACAGCAUCUUUGUGGUCCTT against Ins1 | -0.451 (inactive) |
| CCAGCAUAUCUACUGUUCUTT against V1rf2 | -0.647 (inactive) |
| GGCCUUCUCUGACUUUCUGTT against D430030K24Rik | 3.28 (active) |
| CCUCUCCAACAACCAACUATT against 2900010D03Rik | -1.42 (inactive) |
| GGAAGACCGUACUAUGUUUTT against Gtl2 | -2.38 (inactive) |
| GGGCUAAAGUUGAUAAUAATT against Psmc3 | -3.32 (inactive) |
| GGGAAGUCACUGAAGCCUGTT against Akr7a5 | -0.538 (inactive) |
| GCACCUUAAAAAUGAAGAUTT against D12Ertd551e | -0.616 (inactive) |

| Sequence | z-score |
| --- | --- |
| GGAGAAGAAGCAGAGAGAATT against C530028I08Rik | -0.263 (inactive) |
| GCAUUUCUUUCUUGCCUUCTT against Olfr1276 | 0.613 (inactive) |
| GGUUGCAUCACAGCGUAUATT against Plekhe1 | 0.0124 (inactive) |
| GGGAUCCGAAUUCUGACCATT against 2010305C02Rik | 1.23 (inactive) |
| GUACGUCAUGGGUCACUUCTT against Pomc1 | -0.0856 (inactive) |
| GGCUCAAGGACAGAUGAUGTT against Tra1 | -0.94 (inactive) |
| CCAAAUUCAUUCUAGCUCGTT against Copeb | 0.474 (inactive) |
| GGAUCCUUCAGCAUUCUUATT against Egr2 | -0.406 (inactive) |
| CCGCAUGACACGACAUGUATT against BC034097 | 2.56 (active) |
| GCACGUGGGCUAUUCCUACTT against Gria1 | 2.78 (active) |
| GGAGUGAUUAACCUAACUCTT against Crip3 | -0.183 (active) |
| CCGGGUCAGGACAAUUCAUTT against Hsd17b1 | 1.29 (active) |
| GGAGAUGCUGGACUGCUUUTT against Htr1b | -0.751 (active) |
| CCUGGCUAAUGACUAGCUCTT against D730046L02Rik | -0.501 (inactive) |
| GGCUAUAUCAAUGAAUUUGTT against Polr3b | 0.129 (inactive) |
| GCCUACAGAGUCUUAGUUATT against 2400003B06Rik | 0.0277 (inactive) |
| GGUUCACCUGUCAAGUGGATT against Hfe | 0.781 (inactive) |
| GGCCUUUCUGGAGAAGAUGTT against Stfa3 | -0.717 (inactive) |
| CCCUUGUGAUGUGGUGAAGTT against Slc25a22 | -1.58 (inactive) |
| GCUAUCAACAAUCUUCGAATT against Azi1 | 0.37 (inactive) |
| CGUGCUUAAGAGUCCACUATT against H3f3a | -1.43 (inactive) |
| GGAAAGUGUGUUCAUUAGUTT against Pla2g2d | -0.775 (inactive) |
| CCAGUUACGUUAAAAGCUUTT against D1Bwg0491e | 0.00475 (inactive) |
| GGUGAUGUCUCGGUACCCATT against Mvk | -0.664 (inactive) |
